Source: PubChem BioAssay (NCI)
This is part of a sample that, as a whole, favours compounds with a hit. Of some 83,000 tested, about 20% had one in any assay.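 The test compound was applied at a single concentration to cells in 96-well plates for 48 hours, and percent growth was recorded.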 Unmarked numbers belong to inactive results. The source made the active and inactive calls. The calls were made as follows: active = growth percent below 10; inactive = the rest.

Tests used:
Assay in all cases: NCI-60 one-dose screen, 48 h (100 = growth as untreated, 0 = no growth, -100 = all killed)
Conditions in all cases: 10 µM unless noted
NCI-H23 lung = system: NCI-H23 lung
NCI-H226 lung = system: NCI-H226 lung
NCI-H322M lung = system: NCI-H322M lung
HOP-62 NSCLC = system: HOP-62 NSCLC
HOP-92 NSCLC = system: HOP-92 NSCLC
NCI-H522 lung = system: NCI-H522 lung
A549/ATCC NSCLC = system: A549/ATCC NSCLC
786-0 renal = system: 786-0 renal
COLO 205 colon = system: COLO 205 colon
DU-145 prostate = system: DU-145 prostate
K-562 leukemia = system: K-562 leukemia
MALME-3M melanoma = system: MALME-3M melanoma
MDA-MB-231 breast = system: MDA-MB-231 breast
RXF 393 renal = system: RXF 393 renal
SF-268 CNS = system: SF-268 CNS
SF-295 CNS = system: SF-295 CNS
SF-539 CNS = system: SF-539 CNS
UACC-257 melanoma = system: UACC-257 melanoma
M14 melanoma = system: M14 melanoma
NCI-H460 lung = system: NCI-H460 lung

Structure (SMILES) | growth (NCI-H23 lung) [%] | growth (NCI-H226 lung) | growth (NCI-H322M lung) | growth (HOP-62 NSCLC) | growth (HOP-92 NSCLC) | growth (NCI-H522 lung) | growth (A549/ATCC NSCLC) | growth (786-0 renal) | growth (COLO 205 colon) | growth (DU-145 prostate) | growth (K-562 leukemia) | growth (MALME-3M melanoma) | growth (MDA-MB-231 breast) | growth (RXF 393 renal) | growth (SF-268 CNS) | growth (SF-295 CNS) | growth (SF-539 CNS) | growth (UACC-257 melanoma) | growth (M14 melanoma) | growth (NCI-H460 lung)
O=c1cc(/C=N\Nc2nc(-c3ccc(Cl)cc3Cl)cs2)c2cc(Cl)ccc2o1 | 85.3 | 87.9% | 95.3% | 80.3% | 82.2% | 88.6% | 88.3% | 96.9% | 107% | 102% | 84.1% | 116% | 82.8% | 114% | 101% | 95.2% | 94.3% | 99.2% | 91.4% | 
CCC1S/C(=N\N=C(/C)c2ccc[nH]2)N(c2ccccc2)C1=O (centres undefined) | 98.8 | 132% | 90.8% | 108% | 70.5% | 27.2% | 82.6% | 117% | 127% | 122% | 72.8% | 85.5% | 100% | 91.4% | 109% | 120% | 119% | 104% | 115% | 
CCN(CC)CC#CCOC(=O)[C@]1(C)CCC[C@]2(C)[C@H]3C[C@H]4C(C(C)C)=C[C@]3(CC[C@H]21)[C@@H]1C(=O)CCC(=O)[C@@H]14 | 57.3 | 76.2% | 87.7% | 79.2% | 57% | 29.5% | 48.1% | 54.1% | 36.2% | 71% | 18.6% | 45.3% | 69% | 15.3% | 68.9% | 59.6% | 66.8% | 56.9% | 51.4% | 
COC(=O)CCc1cc(O)c2c(c1)[C@@H](C(=O)OC)[C@H](c1ccc(O)c(O)c1)O2 |  | 102% | 98.3% | 54.3% | 79.8% | 51.8% | 98% | 93.9% | 104% | 95% | 26.2% | 66.8% | 78.8% | 88.5% | 74.1% | 84.7% | 74.5% | 85.6% | 32.5% | 107%
CCN1CCN(c2ccc(NC(=O)Nc3nc4ccc(-c5ccccc5OC)cc4s3)cc2)CC1 |  | 56.6% | -86% (active) | -66.2% (active) |  | -78.1% (active) | -77.1% (active) | -80.7% (active) | -73.2% (active) | -84.4% (active) | -67.4% (active) | -80.3% (active) | -74% (active) | -74.2% (active) | -59.4% (active) | -79.9% (active) | -82.6% (active) | -71.9% (active) | -70.1% (active) | 
CN1CC=C(c2cc(NC(=O)Nc3ccc(Oc4ccnc(NC(=O)C5CC5)c4)c(F)c3)cc(C(F)(F)F)c2)CC1 |  | 4.49% (active) | 7.64% (active) | -13.2% (active) |  | -49.8% (active) | -6.76% (active) | -6.75% (active) | -26.2% (active) | 9.52% (active) | -12.2% (active) | -32.5% (active) | -11.8% (active) | -27.4% (active) | -1.76% (active) | -9.64% (active) | -47.9% (active) | -0.573% (active) | -38.3% (active) | -5.88% (active)
C=C1C(=O)O[C@H]2[C@H]1CC/C(COC(=O)c1cccnc1N)=C\CC[C@@]1(C)O[C@@H]21 |  | 26.7% | 87% | 22.8% | 8.05% (active) | -15.3% (active) | 28.4% | 9.12% (active) | -76.5% (active) | 14% | 10.1% | -3.98% (active) | -9.35% (active) | -2.17% (active) | 23.9% | 34.5% | 12.6% | 57.8% | 10.2% | 5.22% (active)
CN(C)[C@@H]1C(=O)C(C(N)=O)=C(O)[C@@]2(O)C(=O)C3=C(O)c4c(O)cc(CN5CCc6ccccc6C5)c(Cl)c4C[C@H]3C[C@@H]12 |  | -70.8% (active) | -87.2% (active) | -85.4% (active) | -82.8% (active) | -79.3% (active) | -85.4% (active) | -83.8% (active) | -78.3% (active) | -92.2% (active) | -73.6% (active) | -52.5% (active) | -74.4% (active) | -82.2% (active) | -74.9% (active) | -88.9% (active) | -84.6% (active) | -62% (active) | -71.2% (active) | -68.7% (active)
